Assay results from ChEMBL document CHEMBL3988442, “University of Dundee, Small-Polar-MMV Screening Library” (2021).

Legend:
[1] = molecular target: T1, Aspartate--tRNA(Asp/Asn) ligase (Mycobacterium tuberculosis (strain ATCC 25618 / H37Rv)) (UniProt P9WFW3); experiment: Assay for Asp RNA synthetase-1 from Mycobacterium tuberculosis; assay type: functional; design: scale not given: direction of the effect not stated beside the values; conditions: 30 µM; note: in the data most compounds retested in dose-response had high values
T1 sequence (whole entry): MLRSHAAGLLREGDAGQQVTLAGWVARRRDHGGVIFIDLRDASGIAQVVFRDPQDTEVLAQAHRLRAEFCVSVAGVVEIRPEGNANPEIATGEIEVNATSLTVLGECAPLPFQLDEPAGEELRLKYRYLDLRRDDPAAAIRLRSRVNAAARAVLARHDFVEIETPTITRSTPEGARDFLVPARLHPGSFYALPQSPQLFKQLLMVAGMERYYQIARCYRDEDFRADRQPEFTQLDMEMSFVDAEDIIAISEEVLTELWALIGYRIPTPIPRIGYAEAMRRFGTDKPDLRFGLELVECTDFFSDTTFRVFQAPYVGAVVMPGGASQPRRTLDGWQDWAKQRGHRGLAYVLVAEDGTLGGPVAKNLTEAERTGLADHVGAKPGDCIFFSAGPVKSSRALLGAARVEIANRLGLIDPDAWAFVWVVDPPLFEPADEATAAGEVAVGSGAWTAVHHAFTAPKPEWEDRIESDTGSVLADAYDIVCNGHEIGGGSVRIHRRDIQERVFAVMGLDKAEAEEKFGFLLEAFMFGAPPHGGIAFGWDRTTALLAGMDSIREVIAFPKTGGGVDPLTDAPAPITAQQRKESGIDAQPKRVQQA

[2] = molecular target: Shiga toxin 2 (Escherichia coli O157:H7) (UniProt P09385+P09386); experiment: E. coli 0.157:H7 Shiga Toxin SOP - stx2 screening assay; assay type: functional; design: scale not given: direction of the effect not stated beside the values; conditions: 30 µM

Row | SMILES | Percent Effect [1] [%] | Percent Effect [2] [%]
1 | c1csc(-c2nc(CNC3CCc4ncnn4C3)cs2)c1 (centres undefined) | -3.43 | -12.9
2 | CC(C)c1nc(C(=O)NCCn2ccnc2)nn1-c1cccc(F)c1 | -3.06 | 32.1
3 | CN(C)S(=O)(=O)N1CCC2(CCCN(Cc3ccc(F)cc3)C2=O)C1 (centres undefined) | -2.05 | -20.5
4 | N#Cc1ccc(C(=O)N2CC[C@H]3[C@@H]2CCC(=O)N3c2ccccc2)cc1 | 0.485 | -9.64
5 | CCC1=N[C@@]2(CC[C@@H]3CN(S(=O)(=O)CC)C[C@@H]32)C(=O)N1CC(C)C | 2.06 | -9.69
6 | CN(C)C(=O)CO[C@H]1CN(Cc2ccc(F)cc2)[C@@H]2CCCO[C@H]12 | 5.68 | -22
7 | CC(=O)N1CCC2(CC1)CC(Oc1ccccc1)CO2 (centres undefined) | -1.48 | -19.5
8 | CCc1nc(C2CCCN2CC(=O)Nc2nncs2)no1 (centres undefined) | -0.364 | 2.9
9 | CC(C)(C)c1n[nH]c(C2CN(C(=O)CCc3cscn3)CCO2)n1 (centres undefined) | -2.97 | 7.94
10 | CCNC(c1cccnc1)c1ccc(F)c(F)c1 (centres undefined) | -4.58 | 10.8
11 | Cc1nc(N2CCOCC2)nc2c1CN(C(=O)Cc1ccccn1)CC2 | -2.71 | -57.2
12 | O=C(CCc1ccccc1)N1CCn2cc(Cn3cncn3)nc2C1 | -1.12 | -10
13 | O=C(NCCCNC(=O)c1cccc(O)c1)NCc1ccccc1F | -5.63 | -41.9
14 | CCN1CC(C(=O)NCc2ccnc(-n3ccnc3C)c2)CC1=O (centres undefined) | -3.16 | -11.9
15 | COc1ccccc1-c1noc(CN2CCCC2Cn2cccn2)n1 (centres undefined) | -7.54 | 21.6
16 | CC(CNC(=O)c1cccnc1Oc1cccnc1)N(C)C (centres undefined) | -3.18 | -12.1
17 | CCn1cnnc1CNC(=O)c1cc(Cl)ccc1O | 3.77 | -19.6
18 | O=C(c1ccccn1)N1Cc2nccn2CC(COc2cccnc2)C1 (centres undefined) | 3.15 | -14.8
19 | CC(O)CN1CCN(C(=O)c2ccc(N(C)C)nn2)CC1 (centres undefined) | -6.65 | -70.5
20 | CN(Cc1nnc(-c2ccco2)o1)CC1CCCN1c1cccnn1 (centres undefined) | 7.29 | 11.7
21 | CO[C@@H]1CC[C@H]2[C@H]1OCCN2C(=O)COc1ccc(F)cc1 | -2.58 | -2.38
22 | Nc1nccc(NCc2cc3n(n2)CCCN(C(=O)C2CCC2)C3)n1 | 0.0228 | 1.54
